About 410 targets per protein were measured; listed, in parts, are those with the strongest signals and a random draw of the rest.
Key:
Experiment in all cases: glycan array binding signal (z-score within array); higher = stronger binding
Details in all cases: glycan notation: IUPAC condensed, linker removed
[1] = target: GlcNAc(b1-3)Gal(b1-4)GlcNAc(b1-3)Gal(b1-4)GlcNAc(b1-3)Gal(b1-4)GlcNAc(b1-3)Gal(b1-4)GlcNAc(b1-2)[GlcNAc(b1-3)Gal(b1-4)GlcNAc(b1-3)Gal(b1-4)GlcNAc(b1-3)Gal(b1-4)GlcNAc(b1-3)Gal(b1-4)GlcNAc(b1-6)]Man(a1-6)[GlcNAc(b1-3)Gal(b1-4)GlcNAc(b1-3)Gal(b1-4)GlcNAc(b1-3)Gal(b1-4)GlcNAc(b1-3)Gal(b1-4)GlcNAc(b1-2)Man(a1-3)]Man(b1-4)GlcNAc(b1-4)[Fuc(a1-6)]GlcNAc
Method in brief: (§1)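 Columns mapping to the same glycan were averaged after glycan names were converted to IUPAC-condensed notation. The data come from 3228 arrays in the Consortium for Functional Glycomics database, limited to those with an available protein sequence. Binding is reported as a within-array Z-score averaged across arrays of one protein sequence and across linkers.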

[2] = target: GlcNAc(b1-3)[GlcNAc(b1-6)]GalNAc
Method in brief: as §1

[3] = target: Man(a1-2)Man(a1-3)Man
Method in brief: as §1

[4] = target: Man(a1-3)[Man(a1-6)]Man
Method in brief: as §1

[5] = target: Neu5Ac(a2-3)Gal(b1-3)GalNAc(b1-4)Gal(b1-4)Glc
Method in brief: as §1

[6] = target: Neu5Ac(a2-3)Gal(b1-3)GlcNAc
Method in brief: as §1

[7] = target: Neu5Ac(a2-3)Gal(b1-3)GlcNAc(b1-3)Gal(b1-4)GlcNAc
Method in brief: as §1

[8] = target: Neu5Ac(a2-3)Gal(b1-3)GlcNAc(b1-6)GalNAc
Method in brief: as §1

[9] = target: Neu5Ac(a2-3)Gal(b1-3)[Fuc(a1-4)]GlcNAc(b1-3)Gal(b1-3)[Fuc(a1-4)]GlcNAc
Method in brief: as §1

[10] = target: Neu5Ac(a2-3)Gal(b1-4)GlcNAc(b1-2)Man(a1-3)[Neu5Ac(a2-6)Gal(b1-4)GlcNAc(b1-2)Man(a1-6)]Man(b1-4)GlcNAc(b1-4)GlcNAc
Method in brief: as §1

[11] = target: Neu5Ac(a2-3)Gal(b1-4)GlcNAc(b1-3)Gal(b1-4)GlcNAc(b1-2)Man(a1-3)[Neu5Ac(a2-3)Gal(b1-4)GlcNAc(b1-3)Gal(b1-4)GlcNAc(b1-2)Man(a1-6)]Man(b1-4)GlcNAc(b1-4)GlcNAc
Method in brief: as §1

[12] = target: Neu5Ac(a2-3)Gal(b1-4)GlcNAc(b1-3)Gal(b1-4)GlcNAc(b1-3)Gal(b1-4)GlcNAc(b1-2)Man(a1-3)[Neu5Ac(a2-3)Gal(b1-4)GlcNAc(b1-3)Gal(b1-4)GlcNAc(b1-3)Gal(b1-4)GlcNAc(b1-2)Man(a1-6)]GalNAc
Method in brief: as §1

[13] = target: Neu5Ac(a2-3)Gal(b1-4)GlcNAc(b1-3)Gal(b1-4)GlcNAc(b1-3)[Neu5Ac(a2-3)Gal(b1-4)GlcNAc(b1-3)Gal(b1-4)GlcNAc(b1-6)]GalNAc
Method in brief: as §1

[14] = target: Neu5Ac(a2-3)Gal(b1-4)GlcNAc(b1-6)[Neu5Ac(a2-3)Gal(b1-3)]GalNAc
Method in brief: as §1

[15] = target: Neu5Ac(a2-3)Gal(b1-4)[Fuc(a1-3)]GlcNAc(b1-3)GalNAc
Method in brief: as §1

[16] = target: Neu5Ac(a2-3)Gal(b1-4)[Fuc(a1-3)]GlcNAc(b1-6)[Gal(b1-3)]GalNAc
Method in brief: as §1

[17] = target: Neu5Ac(a2-6)Gal(b1-4)GlcNAc(b1-2)Man(a1-3)Man(b1-4)GlcNAc(b1-4)GlcNAc
Method in brief: as §1

[18] = target: Neu5Ac(a2-6)Gal(b1-4)GlcNAc(b1-2)Man(a1-3)[Neu5Ac(a2-6)Gal(b1-4)GlcNAc(b1-2)Man(a1-6)]Man(b1-4)GlcNAc(b1-4)[Fuc(a1-6)]GlcNAc
Method in brief: as §1

[19] = target: Neu5Ac(a2-6)Gal(b1-4)GlcNAc(b1-2)[Neu5Ac(a2-6)Gal(b1-4)GlcNAc(b1-4)]Man(a1-3)[GlcNAc(b1-4)][Neu5Ac(a2-6)Gal(b1-4)GlcNAc(b1-2)[Neu5Ac(a2-6)Gal(b1-4)GlcNAc(b1-6)]Man(a1-6)]Man(b1-4)GlcNAc(b1-4)GlcNAc
Method in brief: as §1

[20] = target: Neu5Ac(a2-6)Gal(b1-4)GlcNAc(b1-3)Gal(b1-4)[Fuc(a1-3)]GlcNAc(b1-3)Gal(b1-4)[Fuc(a1-3)]GlcNAc
Method in brief: as §1

[21] = target: Neu5Ac(a2-8)Neu5Ac(a2-3)Gal(b1-3)GalNAc(b1-4)[Neu5Ac(a2-8)Neu5Ac(a2-3)]Gal(b1-4)Glc
Method in brief: as §1

[22] = target: Neu5Ac(b2-6)GalNAc
Method in brief: as §1

[23] = target: Neu5Gc(a2-3)Gal(b1-3)[Fuc(a1-4)]GlcNAc
Method in brief: as §1

B1: BIp1-His (Cryptococcus neoformans) (protein)
chain: MFTKIFVALFAATAVLSAPVESAEKRITHTGRATFYSPSVGIGACGWQNTDEELVVALNAPQYALNADHNCGQSVRITNEQNGNQEIAKVVDLCPGCNDGDLDMSPALFGALNNNDFDQGVFPISWNFLPRDDTSSSN
- glycan array binding signal (z-score) [1]: 0.882
- glycan array binding signal (z-score) [2]: -0.522
- glycan array binding signal (z-score) [3]: -0.136
- glycan array binding signal (z-score) [4]: 0.728
- glycan array binding signal (z-score) [5]: -0.565
- glycan array binding signal (z-score) [6]: -0.217
- glycan array binding signal (z-score) [7]: 0.65
- glycan array binding signal (z-score) [8]: 1.86
- glycan array binding signal (z-score) [9]: -0.526
- glycan array binding signal (z-score) [10]: -0.064
- glycan array binding signal (z-score) [11]: -0.11
- glycan array binding signal (z-score) [12]: 2.41
- glycan array binding signal (z-score) [13]: -0.12
- glycan array binding signal (z-score) [14]: -1.36
- glycan array binding signal (z-score) [15]: 1.32
- glycan array binding signal (z-score) [16]: 0.648
- glycan array binding signal (z-score) [17]: 0.176
- glycan array binding signal (z-score) [18]: 0.617
- glycan array binding signal (z-score) [19]: -0.066
- glycan array binding signal (z-score) [20]: -0.059
- glycan array binding signal (z-score) [21]: 1.77
- glycan array binding signal (z-score) [22]: -0.971
- glycan array binding signal (z-score) [23]: -0.455

From the supplement of paper PMC8728848
